Test results from PMC7862700, “An all-to-all approach to the identification of sequence-specific readers for epigenetic DNA modifications on cytosine”.

Columns and labels:
Test in all cases: DAPPL (digital affinity profiling via proximity ligation, sequencing); 10 mM Tris-HCl pH 7.5, 50 mM NaCl, 1 mM DTT, 4% glycerol, room temperature, 30 min; GST-TFs on glutathione beads, 16-mer random dsDNA library, 0.1% formaldehyde crosslink after washing; high values mean tight binding
Conditions in all cases: protein: recombinant; tags: N-terminal GST; dsDNA, one strand shown
FLI1 = biological target: T1, FLI1 (Homo sapiens, UniProt Q01543 1-452)
T1 sequence: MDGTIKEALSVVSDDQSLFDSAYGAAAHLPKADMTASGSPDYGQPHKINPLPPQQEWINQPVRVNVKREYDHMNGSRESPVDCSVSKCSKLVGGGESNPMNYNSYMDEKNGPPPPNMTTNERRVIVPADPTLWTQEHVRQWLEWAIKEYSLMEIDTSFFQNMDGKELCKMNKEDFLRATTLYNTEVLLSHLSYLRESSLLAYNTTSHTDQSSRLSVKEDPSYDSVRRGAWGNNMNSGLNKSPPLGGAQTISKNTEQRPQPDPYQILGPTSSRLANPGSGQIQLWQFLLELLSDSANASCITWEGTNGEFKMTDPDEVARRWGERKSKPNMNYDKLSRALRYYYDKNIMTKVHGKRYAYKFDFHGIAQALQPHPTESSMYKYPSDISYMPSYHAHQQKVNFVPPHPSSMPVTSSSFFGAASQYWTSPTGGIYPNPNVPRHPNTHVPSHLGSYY
Method in brief: (§1)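 After expression in yeast as GST fusions, human transcription factors were bound to glutathione beads, DNA-barcoded and mixed with a tag-only sample. The pools were incubated with 200 nmole of a 16-mer random double-stranded DNA library in Tris/NaCl/DTT/glycerol buffer (30 min, room temperature), washed and crosslinked with 0.1% formaldehyde. Proximity ligation with BsaI/T4 ligase ran for 1 h at 37 °C, before PCR amplification and sequencing on an Illumina NextSeq500. Binding signal is a hexamer's read frequency for a factor divided by its frequency for the tag-only sample.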

ELK1 = biological target: T2, ELK1 (Homo sapiens, UniProt P19419 1-428)
T2 sequence: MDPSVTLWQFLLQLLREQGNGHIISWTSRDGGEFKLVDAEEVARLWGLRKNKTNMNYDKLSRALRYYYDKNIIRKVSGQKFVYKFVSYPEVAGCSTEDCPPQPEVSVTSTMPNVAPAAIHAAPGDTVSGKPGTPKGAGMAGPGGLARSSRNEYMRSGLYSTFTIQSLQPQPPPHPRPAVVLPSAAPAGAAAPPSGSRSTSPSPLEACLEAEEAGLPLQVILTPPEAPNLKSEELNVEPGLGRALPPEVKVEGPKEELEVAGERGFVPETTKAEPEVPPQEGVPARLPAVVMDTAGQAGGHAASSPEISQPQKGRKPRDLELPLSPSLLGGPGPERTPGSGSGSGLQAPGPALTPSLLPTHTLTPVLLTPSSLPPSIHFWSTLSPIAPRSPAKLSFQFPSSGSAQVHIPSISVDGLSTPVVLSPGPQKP
Method in brief: as §1

GABPA = biological target: T3, GABPA (Homo sapiens, UniProt Q06546 1-454)
T3 sequence: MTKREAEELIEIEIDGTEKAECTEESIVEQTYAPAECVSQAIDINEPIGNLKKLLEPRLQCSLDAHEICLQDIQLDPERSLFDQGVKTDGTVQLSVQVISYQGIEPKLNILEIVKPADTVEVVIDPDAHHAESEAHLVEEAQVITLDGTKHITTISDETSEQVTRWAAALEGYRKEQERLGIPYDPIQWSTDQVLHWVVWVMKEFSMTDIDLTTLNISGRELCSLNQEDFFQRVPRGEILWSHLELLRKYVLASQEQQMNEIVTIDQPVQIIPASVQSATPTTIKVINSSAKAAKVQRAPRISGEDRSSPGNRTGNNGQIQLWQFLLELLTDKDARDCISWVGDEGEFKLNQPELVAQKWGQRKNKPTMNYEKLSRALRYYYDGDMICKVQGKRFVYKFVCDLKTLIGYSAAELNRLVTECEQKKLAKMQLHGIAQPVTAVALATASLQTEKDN
Method in brief: as §1

ERG = biological target: T4, ERG (Homo sapiens, UniProt P11308 1-479)
T4 sequence: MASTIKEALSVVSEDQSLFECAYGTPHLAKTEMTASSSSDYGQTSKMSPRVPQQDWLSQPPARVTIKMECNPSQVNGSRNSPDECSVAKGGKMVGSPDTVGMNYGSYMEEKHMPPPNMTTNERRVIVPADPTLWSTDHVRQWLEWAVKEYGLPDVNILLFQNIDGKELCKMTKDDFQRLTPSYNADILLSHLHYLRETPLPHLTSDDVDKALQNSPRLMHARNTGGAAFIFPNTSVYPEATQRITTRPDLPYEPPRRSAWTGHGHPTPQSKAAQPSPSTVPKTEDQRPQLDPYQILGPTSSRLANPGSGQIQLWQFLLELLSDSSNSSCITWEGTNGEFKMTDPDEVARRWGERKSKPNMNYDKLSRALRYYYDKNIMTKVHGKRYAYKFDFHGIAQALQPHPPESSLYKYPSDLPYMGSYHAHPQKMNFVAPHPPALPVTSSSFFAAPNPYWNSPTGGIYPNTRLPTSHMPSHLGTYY
Method in brief: as §1

ELF1 = ELF1 (Homo sapiens, UniProt P32519 1-619)
ELF1, sequence (P32519 whole entry): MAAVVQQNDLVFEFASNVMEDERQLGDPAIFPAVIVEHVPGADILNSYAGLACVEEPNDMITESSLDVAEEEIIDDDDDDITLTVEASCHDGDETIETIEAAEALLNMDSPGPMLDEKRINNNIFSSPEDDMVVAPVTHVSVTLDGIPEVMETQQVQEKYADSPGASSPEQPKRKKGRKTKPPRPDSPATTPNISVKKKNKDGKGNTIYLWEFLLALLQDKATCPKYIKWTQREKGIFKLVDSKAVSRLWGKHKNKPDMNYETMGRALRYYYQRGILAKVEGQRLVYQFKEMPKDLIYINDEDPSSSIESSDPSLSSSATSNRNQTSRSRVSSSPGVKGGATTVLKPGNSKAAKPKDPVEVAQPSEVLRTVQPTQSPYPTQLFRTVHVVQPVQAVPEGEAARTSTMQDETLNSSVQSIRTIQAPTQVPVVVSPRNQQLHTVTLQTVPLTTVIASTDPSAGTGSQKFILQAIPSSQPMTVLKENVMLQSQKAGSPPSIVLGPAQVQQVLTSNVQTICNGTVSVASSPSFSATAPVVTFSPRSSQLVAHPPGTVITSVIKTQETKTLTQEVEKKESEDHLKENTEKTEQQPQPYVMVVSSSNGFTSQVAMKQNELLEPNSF
Method in brief: as §1

EHF = biological target: T5, EHF (Homo sapiens, UniProt Q9NZC4 1-300)
T5 sequence: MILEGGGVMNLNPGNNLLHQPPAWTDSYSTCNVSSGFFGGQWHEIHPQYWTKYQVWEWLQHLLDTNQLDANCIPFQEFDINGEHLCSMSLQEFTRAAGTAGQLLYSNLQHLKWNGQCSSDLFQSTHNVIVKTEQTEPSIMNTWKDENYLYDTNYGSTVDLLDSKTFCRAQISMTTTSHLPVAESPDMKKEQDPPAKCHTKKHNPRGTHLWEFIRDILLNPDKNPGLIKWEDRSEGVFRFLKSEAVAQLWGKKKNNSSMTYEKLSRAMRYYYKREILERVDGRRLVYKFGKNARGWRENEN
Method in brief: as §1

SPI1 = SPI1 (Homo sapiens, UniProt P17947 1-270)
Method in brief: as §1

SPIB = SPIB (Homo sapiens, UniProt Q01892 1-262)
SPIB, sequence (Q01892 whole entry): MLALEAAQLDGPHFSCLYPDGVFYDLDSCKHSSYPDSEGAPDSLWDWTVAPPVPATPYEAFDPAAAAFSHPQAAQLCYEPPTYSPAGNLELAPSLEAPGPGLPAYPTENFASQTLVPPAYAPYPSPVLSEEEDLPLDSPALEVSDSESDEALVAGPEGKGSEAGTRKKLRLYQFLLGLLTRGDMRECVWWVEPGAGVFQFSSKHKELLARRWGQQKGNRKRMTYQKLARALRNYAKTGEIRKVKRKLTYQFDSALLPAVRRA
Method in brief: as §1

ELK3 = biological target: T6, ELK3 (Homo sapiens, UniProt P41970 1-407)
T6 sequence: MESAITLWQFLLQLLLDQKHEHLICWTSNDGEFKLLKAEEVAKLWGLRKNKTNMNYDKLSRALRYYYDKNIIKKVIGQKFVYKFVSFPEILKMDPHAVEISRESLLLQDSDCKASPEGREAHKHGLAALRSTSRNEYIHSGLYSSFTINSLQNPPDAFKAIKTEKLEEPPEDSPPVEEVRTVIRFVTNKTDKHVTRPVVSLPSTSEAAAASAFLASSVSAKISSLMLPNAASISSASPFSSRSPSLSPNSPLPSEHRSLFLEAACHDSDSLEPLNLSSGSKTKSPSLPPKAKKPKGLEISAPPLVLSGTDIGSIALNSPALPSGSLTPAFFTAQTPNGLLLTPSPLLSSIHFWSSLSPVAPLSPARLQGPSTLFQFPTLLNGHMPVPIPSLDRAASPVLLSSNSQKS
Method in brief: as §1

CCCCAT
binding signal (FLI1): 1.37 fold enrichment (6-mer frequency, TF over GST control)
binding signal (ELK1): 1.24 fold enrichment (6-mer frequency, TF over GST control)
binding signal (GABPA): 1.26 fold enrichment (6-mer frequency, TF over GST control)
binding signal (ERG): 1.34 fold enrichment (6-mer frequency, TF over GST control)
binding signal (ELF1): 1.31 fold enrichment (6-mer frequency, TF over GST control)
binding signal (EHF): 1.27 fold enrichment (6-mer frequency, TF over GST control)
binding signal (SPI1): 1.46 fold enrichment (6-mer frequency, TF over GST control)
binding signal (SPIB): 1.18 fold enrichment (6-mer frequency, TF over GST control)
binding signal (ELK3): 1.2 fold enrichment (6-mer frequency, TF over GST control)
